Screens deposited in PubChem BioAssay by National Center for Advancing Translational Sciences (NCATS).
Most compounds without a hit are left out; they make up all but 11% or so of the library.
ALDH1A1 inh: qHTS Assay for Inhibitors of Aldehyde Dehydrogenase 1 (ALDH1A1). Purified ALDH1A1, NADH fluorescence, propionaldehyde substrate. Potency, µM (series often up to 75.3 µM), for the others: at the top dose activity, negative = inhibition, usual class: inhibitors. actives 7.3% (n = 220,000). AID 1030, 2008;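 also: potency is read from the fitted curve at half-maximal effect; plate controls were no enzyme wells and a reference inhibitor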
Target sequence (P00352 whole entry, looked up): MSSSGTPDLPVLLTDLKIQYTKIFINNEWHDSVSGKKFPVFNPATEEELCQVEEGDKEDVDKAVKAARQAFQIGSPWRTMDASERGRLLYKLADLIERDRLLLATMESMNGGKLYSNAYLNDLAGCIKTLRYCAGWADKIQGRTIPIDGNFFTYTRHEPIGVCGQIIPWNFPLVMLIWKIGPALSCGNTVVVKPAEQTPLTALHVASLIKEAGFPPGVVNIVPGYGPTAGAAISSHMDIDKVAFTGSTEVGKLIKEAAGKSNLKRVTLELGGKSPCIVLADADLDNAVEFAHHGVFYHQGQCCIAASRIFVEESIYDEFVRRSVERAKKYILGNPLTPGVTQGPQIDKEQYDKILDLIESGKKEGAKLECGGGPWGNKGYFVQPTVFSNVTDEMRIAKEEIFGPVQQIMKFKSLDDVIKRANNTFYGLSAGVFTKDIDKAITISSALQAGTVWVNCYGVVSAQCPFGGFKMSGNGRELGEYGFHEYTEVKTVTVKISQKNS
PNC assembly inh: High Content Assay for Compounds that inhibit the Assembly of the Perinucleolar Compartment | PC3M PTB-GFP, PNC prevalence imaging, 16 h; active compounds read low | AID 2417, 2010 | activity change (PNC), negative = inhibition, % at 10 µM | actives 3.1% (n = 140,000);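 active = readout at or below -70, meaning at least 70% loss of cells showing the perinucleolar compartment, a nuclear body marking cancer cells; inconclusive = readout between -30 and a set limit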;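 also: plate controls were DMSO wells for no effect and camptothecin positive control wells for full effect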
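Read-out is percentage of cells bearing a perinucleolar compartment, from automated 20x imaging of fixed, Hoechst-stained PC3M PTB-GFP cells. Cells were seeded 4 h, then exposed 16 h to compound (23 nl of library stock) in duplicate plates.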
HPGD block: qHTS Assay for Inhibitors of HPGD (15-Hydroxyprostaglandin Dehydrogenase); purified HPGD, NADH fluorescence kinetic, PGE2 substrate; Potency, µM, inactives show top-dose activity change, negative = inhibition, actives largely listed as inhibitors; AID 894, 2007; 15-hydroxyprostaglandin dehydrogenase [NAD(+)] (Homo sapiens), P15428; actives 4.3% (n = 150,000); also: potency is read from the fitted curve at half-maximal effect
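NADH formation kinetics: reaction with 30 uM PGE2 and 1 mM NAD+ (final), 20 nM enzyme, Tris-HCl pH 8 with Tween 20, after 15 min compound preincubation at room temperature. Fluorescence change, last versus first of five reads.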
An asterisk follows results filed as active; ? = inconclusive; / = no result given; [ ] = another dose, or the depositor's remark. Unless noted, calls follow the shape of the dose curve; as a rule, active = well fitted inhibition curve with a large enough effect (not every such curve was filed as active); inconclusive = small, poorly fitted or top-dose-only effect, or another doubt; inactive = no such curve, though single readings can be large or run the other way. Unless noted, % is scaled to controls: 0 for no effect and ±100 for the full control effect.

SMILES | ALDH1A1 inh | PNC assembly inh | HPGD block
Cc1ccccc1-c1nn(-c2ccc(F)cc2F)cc1CNCCN(C)C | -11% | / | /
CC(Nc1nc2ncn(Cc3ccccc3)c2c(=O)[nH]1)C(=O)O (centres undefined) | 1% | ? | 28µM*
CCC/C=C(\CCC)C(NC(=O)c1ccccc1)c1ccc(C(=O)OC)cc1 (centres undefined) | -10% | / | -13%
Cc1cc(C)n2nc(S(=O)(=O)NC3CCCCC3)nc2n1 | -2% | ? | 1%
Cc1ccc(NCc2ccc(O)c3ncccc23)cc1 | 3% | / | /
CN(CC(=O)N1CCCCCC1)S(=O)(=O)c1ccc(F)cc1 | -1% | / | /
CSc1nc(N)nc(C2CC2)n1 | 6% | / | /
CCOC(=O)c1ccc(NC(=O)CC2C(=O)OCCN2CC)cc1 (centres undefined) | 1.4µM* | / | /
NNc1ncnc2c1cnn2-c1ccccc1 | 18µM* | ? | -20%
NC(=S)N1OC[C@@H]2COc3ccc4ccccc4c3[C@@H]21 | 13µM* | / | /
CNc1ccc(O)cc1 | 2.2µM* | / | 13µM*
NCCC[C@H](N)CC(=O)N[C@H]1CNC(=O)[C@@H]([C@@H]2C[C@H](O)N=C(N)N2)NC(=O)/C(=C/NC(N)=O)NC(=O)[C@@H](CO)NC(=O)[C@@H](CO)NC1=O | 14%[20.9 µM] | / | 3%
COc1ccc(S(=O)(=O)N2CCN(S(=O)(=O)c3ccc4c(c3)OCCO4)CC2)cc1C | 0% | -29 | -2%
Cn1ccnc1C(=O)c1cc(SCC(=O)NCc2ccccc2)nc2ccccc12 | -16% | / | /
CCOC(=O)CSc1nc2c(sc3ccccc32)c(=O)n1CCCN1CCOCC1 | 14µM* | 55 | -22%
CC(C)(C)OC(=O)N[C@@H](Cc1ccccc1)c1nnc(S(=O)(=O)Cc2ccccc2)o1 | ? | 14 | 3.5µM*
Cc1cccc(Nc2nnc(-c3ccc(C(=O)N4C[C@H]5C[C@H](C4)c4cccc(=O)n4C5)cc3)c3ccccc23)c1 | ? | -15 | ?
CCOC(=O)N1CCN(C(=O)c2ccc(CS(=O)(=O)c3ccccc3OC)o2)CC1 | -6% | -27 | -13%
Nc1nc(Sc2ccc([N+](=O)[O-])c3nonc23)c2[nH]cnc2n1 | 2µM* | / | 1.3µM*
Cc1cc(NC(=S)N(CCCN2CCOCC2)Cc2ccco2)ccc1Cl | -13% | -118* | -16%
O=C(Cn1cnc2ccccc2c1=O)NCCC(=O)Nc1ccc2c(c1)OCO2 | 13% | / | /
CCOc1ccc(/C=C/C(=O)NCc2ccccc2)cc1 | 0% | ? | -12%
Cc1c(C(=O)O)oc2ccc(S(=O)(=O)NC3CCCCCCC3)cc12 | ? | -113* | -27%
O=C(Cc1ccc([N+](=O)[O-])cc1)NCc1ccncc1 | 3% | / | /
O=C1CC(c2ccccc2)N1c1ccccc1 (centres undefined) | -3% | 23 | -10%
SMILES | ALDH1A1 inh | PNC assembly inh | HPGD block
NC(=O)c1ccc(NC(=O)c2cnc3ccccc3n2)cc1 | -6% | / | /
O=C(O)CC/C(=C\c1ccc(Cl)c([N+](=O)[O-])c1)c1nc2ccccc2s1 | ? | 37 | -23%
COC(=O)CSC(C(=O)Nc1ccc(C)c(C)c1)c1ccccc1 (centres undefined) | 10µM* | 42 | -23%
CC1CC(C)CN(S(=O)(=O)c2ccc(C(=O)OCC(=O)NCCN3C(=O)CSC3=O)cc2)C1 (centres undefined) | 2% | / | /
Cc1ccc(S(=O)(=O)C2C(=O)N(C)C3(C)CC2c2ccccc2O3)cc1 (centres undefined) | 18% | 55 | -7%
CCN(CC)c1nc(C)nc2c1cnn2CCc1ccccc1 | ? | ? | -8%
Cc1ccc(C(C(=O)NC(C)(C)C)N(Cc2ccco2)C(=O)Cn2nnc(-c3cccs3)n2)cc1 (centres undefined) | 3% | 17 | -1%
S=C(c1c[nH]c2ccccc12)N1CCOCC1 | 20µM* | / | /
CCOCCCNC(=O)C1c2ccccc2C(=O)N2CCc3ccccc3C12 (centres undefined) | 1% | 5 | -12%
COc1ccc(Nc2nc(OC)nc(N3CCOCC3)n2)cc1 | 3% | / | /
CCN(CC)CCNS(=O)(=O)c1ccc(OC)c(Br)c1 | -3% | 16 | 2%
CCCCn1c(O)c(/C=C/C=C/C=Nc2ccccc2)sc1=S | 18µM* | / | /
Cn1cc(/C=N/n2cnc3sc4c(c3c2=O)CCCC4)c2ccccc21 | ? | -25 | ?
CCCOc1ccc(NC(=O)OC2CCN(C)CC2)cc1 | 7% | 16 | -9%
CN1CCCc2cc(C=O)ccc21 | 0.2µM* | -13 | ?
CC(=O)OCC1=C(C(=O)O)N2C(=O)C(NC(=O)CSc3ccncc3)[C@@H]2SC1 (some centres undefined) | 8% | / | -7%
N#C/C(=C\c1cccs1)C(=O)NCc1ccccc1 | -2% | ? | -15%
CNC1=C(Cl)C(=O)c2ccncc2C1=O | -8% | / | -3%
O=[N+]([O-])c1ccc(NC(=S)N2CCN(c3ccc(F)cc3)CC2)cc1 | 4% | 44 | -15%
C1CCC(C(C[C@@H]2CCCCN2)C2CCCCC2)CC1 | ? | / | -1%
Cc1nc2ccc(Nc3ccncc3)cc2s1 | 0% | / | /
